# From PubChem BioAssay AID1986 (Sanford-Burnham Center for Chemical Genomics, 2009)
# The whole screen tested about 290,000 compounds, of which about 890 (0.31%) were called active. This is one part of a sample in which actives are shown more often than they occur. No stated cut-off is given here; in the data, active means inhibition mostly above about 52% (no sharp cut-off); inactive means mostly below about 76%.
# Assay: cell-free HIV fusion peptide-binding blockers – biochemical, uHTS, fluorescence dequenching, primary screen (AID 1986)
# Conditions: 30 min, stronger effect = higher value
# [1] = measured here: repeat confirmation average inhibition, at 18.6 µM
SMILES,inhibition (at 20 µM),inhibition [1] [%]
COc1cc(OC)c(OC)cc1CN1CCN(C(=O)CC(C)C)CC1,-0.6% (inactive),
COc1cc(C(=O)Oc2cc(C)[nH]c(=O)c2[N+](=O)[O-])cc(OC)c1OC,0.4% (inactive),
COc1cc(/C=N/Nc2nc3ccccc3s2)cc([N+](=O)[O-])c1O,55.5% (active),
CCOCCCNC(=O)/C(C#N)=C/c1ccc(C)o1,-0.3% (inactive),
O=C(N/N=C/c1cccc([N+](=O)[O-])c1)c1ccc2nc[nH]c2c1,-2.3% (inactive),
COc1ccc2nc3cc(Cl)ccc3c(Nc3cc(C(C)C)c(O)cc3C)c2c1,-5.4% (inactive),
O=C(OCCN1C(=O)c2cccc3c(N4CCOCC4)ccc(c23)C1=O)c1ccc(Cl)cc1Cl,151% (inactive),
Cc1cc(/C=N/NC(N)=S)c(O)c(/C=N/NC(N)=S)c1,88.3% (active),
COc1cccc(OC)c1C(=O)NC(=O)Nc1c(F)c(F)c(F)c(F)c1F,0.3% (inactive),
CC(=O)c1sc(Nc2cccc(C)c2)nc1C,0.2% (inactive),
CCOc1ccc(/C=C2\SC(=S)N(C(C(=O)O)c3ccccc3)C2=O)cc1OC (stereo unspecified),12.1% (inactive),
Cc1ccccc1-n1cc(CNCc2c(C(=O)N(C)C)nc3ccc(Cl)cn23)cn1,-1.3% (inactive),
N#C/C(=C/c1ccc(OCc2ccc(C(=O)O)cc2)c(Br)c1)c1cccc(F)c1,87.9% (active),
CCn1c(SCC(=O)Nc2cc(C)on2)nnc1-c1ccc(S(=O)(=O)N2CCN(C)CC2)cc1,-2.9% (inactive),
CS(=O)(=O)C1=NSC2=NC(=O)/C(=C\c3ccc(-c4ccccc4)o3)C(=N)N21,34.9% (inactive),
O=Cc1c(Sc2ccccc2)nc2ccccn2c1=O,2.6% (inactive),
COc1ccc(CN(CC(=O)NC2CCCC2)C(=O)CN2C(=O)COc3ccccc32)cc1,0.4% (inactive),
COC(=O)c1cnn(-c2ccc(F)cc2F)c1/C=N/NC(N)=S,-1.1% (inactive),
O=C1OC(c2ccc(F)cc2)=C/C1=C\c1ccc(O)cc1,1.8% (inactive),
CC(=O)N(C(C)=O)N1C(=O)c2cccc3c(N4CCOCC4)ccc(c23)C1=O,100% (active),
CC1(C)CC(=O)C2=C(C1)N(c1ccc(F)cc1)C(=O)C2(NC(=O)c1ccccc1)C(F)(F)F (stereo unspecified),-0.9% (inactive),
Cc1ccc(NC(=S)N(Cc2ccc(Br)cc2)Cc2ccc(C(=O)O)cc2)cc1C,36.8% (inactive),
CCOc1ccc(/C=C/C2=Cc3c(sc(NC(=O)CSc4n[nH]c(N)n4)c3C#N)C(C)(C)C2)cc1,62.3% (active),

SMILES,inhibition (at 20 µM),inhibition [1] [%]
O/N=C\c1ccc2noc(-c3ccc(Cl)cc3)c2c1,0% (inactive),
C=CCCC(=O)N1CCC(n2nccc2NC(=O)CCCc2ccccc2)CC1,-2.2% (inactive),
C#CCOCCOCCOCCNc1nc(N2CCN(C(=O)[C@H]([C@@H](C)CC)n3cc([C@@H](N)CC(C)C)nn3)CC2)nc(N2CCN(C(=O)[C@H](CCCCN)n3cc([C@@H](N)CO)nn3)CC2)n1,-1.1% (inactive),
CC(=O)NS(=O)(=O)c1ccc(N=c2ssc3c2-c2cc(C)ccc2NC3(C)C)cc1,46.9% (inactive),
CCOc1cc(/C=C2\C(=O)ON=C2c2ccccc2)ccc1OC,0.3% (inactive),
O=C(O)CCN1C(=O)/C(=C\c2ccc(-c3nc4ccccc4s3)o2)SC1=S,73.9% (active),
CC(C)CNC(=S)N(CCN(C)C)Cc1cc2cc3c(cc2[nH]c1=O)OCO3,-2.4% (inactive),
O=C(O)CN1C(=O)/C(=C\C(Br)=C\c2ccccc2)SC1=S,62.6% (active),
COc1cc2c(cc1OC)-c1cc3ccc4c(c3c[n+]1CC2)OCO4,120% (active),70.7
N#Cc1c(-c2ccccc2Cl)noc1/C=C/Nc1ccc(C(=O)O)cc1,53.5% (inactive),3.7
CCC(C)(C)NC(=O)CN(C(=O)C(=O)Nc1ccc2c(c1)OCCO2)N1CCOCC1,1.2% (inactive),
Cc1ccc2c(c1)c(/C=C/c1cc[n+](C)cc1)c(C)n2C,159% (inactive),
CC(=O)c1cc(NC(=O)c2cccc(C(F)(F)F)c2)c(=O)oc1C,0.8% (inactive),
CCCCCCn1ccc(=N)cc1,-2% (inactive),
COC(=O)CN1C(=S)N(c2ccc(OC)cc2)C(=O)/C1=C/c1ccc(OC)cc1,-1.4% (inactive),
CNc1ccc(Br)cc(C(=O)/C=C/c2ccc(Cl)cc2Cl)c1=O,61.5% (active),
O=C(NCc1ccco1)C12CN(Cc3ccccc3)CC1C(c1cccc([N+](=O)[O-])c1)=NO2 (stereo unspecified),0.7% (inactive),
O=C(Nc1c2c(nn1-c1ccc([N+](=O)[O-])cc1)CS(=O)(=O)C2)C1CC1,0.9% (inactive),
O=C(Nc1sc2c(c1C(=O)O)CCC2)c1ccc(F)cc1,6.4% (inactive),
COc1ccccc1NC(=O)CCCc1nc(-c2ccc(OC)c(OC)c2)no1,-1% (inactive),
COc1ccccc1N=Nc1c(O)[nH]c2ccc(Br)cc12,74.7% (active),70.2
COc1ccc(CNC(=O)[C@@H](NC(=O)C2CCN(C(=O)[C@@H](N)Cc3ccccc3)CC2)C(C)C)cc1,-1.9% (inactive),
CC1CCc2c(sc(Nc3nc4c(F)cccc4s3)c2C(N)=O)C1 (stereo unspecified),58.8% (active),

SMILES,inhibition (at 20 µM),inhibition [1] [%]
C[C@H](NC(=O)C1CCN(S(=O)(=O)c2ccccc2)CC1)C(=O)NCc1cccc(Cl)c1,-1.4% (inactive),
CC(C)N1CC=C2C(C#N)=C(N)C(C#N)(C#N)[C@H](c3ccoc3)[C@H]2C1,123% (active),
O=C(CSc1nc2ccccc2c(=O)n1Cc1ccco1)N1CCN(c2ccccc2)CC1,-4.4% (inactive),
Cc1cccc(Cn2c(=O)c3c(nc4n3CCN4Cc3ccco3)n(C)c2=O)c1,-3% (inactive),
O=C(CCCc1ccccc1)Nc1ccccn1,-1.4% (inactive),
Nn1c(SCc2cccc(Br)c2)nnc1-c1cccnc1,-2% (inactive),
CCN(CC)C(=O)Cn1cc(S(=O)(=O)CC(=O)Nc2ccccc2C)c2ccccc21,1.2% (inactive),
CSc1nc(-c2ccco2)cc(-c2ccccc2)c1C#N,-1.1% (inactive),
O=c1cc(O)c2sc(Nc3ccc(F)cc3)nc2[nH]1,23.5% (inactive),
COc1ccc(/C=N/NC(=O)c2cccc([N+](=O)[O-])c2)cc1OC(=O)c1ccc(C)cc1,-0.7% (inactive),
O=C1OC(c2ccc(F)cc2)=C/C1=C\c1ccc([N+](=O)[O-])o1,77.6% (active),
CCN1C(=O)/C(=C\N2CCCc3ccccc32)SC1=S,3.7% (inactive),
CCOc1cccc(C2/C(=C(/O)c3ccc4c(c3)CC(C)O4)C(=O)C(=O)N2CCCn2ccnc2)c1 (stereo unspecified),-2.5% (inactive),
O=C(Nc1ccc(Cl)cc1)Nc1ccc2c(c1)OCO2,-0.2% (inactive),
O=C(c1ccc(Cl)cc1)c1c[nH]c(C(=O)NNc2ccccc2)c1,-4.1% (inactive),
COc1ccc(Cl)cc1N=Cc1c(O)c2ccccc2oc1=O,0.2% (inactive),
CCOC(=O)c1c(/N=C/C2=C(O)CCCC2=O)sc(C)c1C,52.3% (active),
O=C(O)c1ccccc1-c1ccc(/C=C2\SC(=O)N(c3ccccc3)C2=O)o1,11% (inactive),
Cc1ccc(C(=O)/C=C/c2c[nH]c3ccccc23)cc1,2.2% (inactive),
COc1ccccc1NS(=O)(=O)c1ccc(NN=C2CCCCC2)c([N+](=O)[O-])c1,-1.4% (inactive),
O=C1c2ccsc2SCCN1Cc1c(F)cccc1Cl,-0.5% (inactive),
Cc1ccc(C)c(S(=O)(=O)N2CCN(C(=O)c3ccc(N4CCCC4)c([N+](=O)[O-])c3)CC2)c1,0.3% (inactive),
O=C(Nc1cccc(S(=O)(=O)N2CCCCC2)c1)c1ccccc1NS(=O)(=O)c1ccc(F)cc1,58% (inactive),26

SMILES,inhibition (at 20 µM),inhibition [1] [%]
COc1ccc(OCC(=O)Nc2ccncc2)cc1,1.1% (inactive),
c1ccc(Oc2ncnc3sccc23)cc1,-1.5% (inactive),
CC(/C=C1\SC(=S)N(CC(=O)O)C1=O)=C\c1ccccc1,35.8% (inactive),
Cc1c(N2C(=O)/C(=C/c3ccccc3)SC2=S)c(=O)n(-c2ccccc2)n1C,-4.2% (inactive),
O=C(/C=C/c1ccco1)Nc1cccc(NC(=O)/C=C/c2ccco2)n1,93.3% (inactive),1.5
COc1ccc(/C=C/C(=O)NC(=S)Nc2ccccc2)cc1OC,1.5% (inactive),
CCCNc1c(F)c(F)c2c(C)c3ccccc3nc2c1F,51.8% (active),159
O=C(O)c1cc(-c2ccc(/C=C3\NC(=O)N(c4ccccc4)C3=O)o2)ccc1Cl,32.2% (inactive),
O=C(Nc1cc(S(=O)(=O)N2CCCCC2)ccc1O)c1ccccc1NS(=O)(=O)c1ccc(F)cc1,49.5% (inactive),
O=C1Nc2ccccc2Oc2cc([N+](=O)[O-])ccc21,13% (inactive),
O=S(=O)(c1ccc(C2CCCCC2)cc1)N1CCCC1,-0.2% (inactive),
CC(C)OC(=O)c1c2c(n3ccccc13)C(=O)c1ccccc1C2=O,103% (active),
O=C1N=C(N2CCCC2C(=O)O)S/C1=C\c1ccco1 (stereo unspecified),52.2% (active),
CC(C)(C)NC(=O)NC(=O)COC(=O)c1ccco1,1.7% (inactive),
O=C(Nc1nnc(CCc2ccccc2)s1)c1ccc(F)cc1,1.8% (inactive),
O=C(OCC1O[C@@H](OC(=O)c2cc(O)c(O)c(O)c2)[C@@H](OC(=O)c2cc(O)c(O)c(O)c2)[C@@H](OC(=O)c2cc(O)c(O)c(O)c2)[C@@H]1OC(=O)c1cc(O)c(O)c(O)c1)c1cc(O)c(O)c(O)c1 (stereo partly specified),56% (active),
CCCN1C=CC(=C/C=C(\C#N)C(=O)OCC)C=C1,0.7% (inactive),
COC(=O)C1=C(C)N(C)C(=O)NC1c1c(OC)ccc2ccccc12 (stereo unspecified),-0.6% (inactive),
CN(C)N1C(N)=C(C#N)C(c2cccs2)C2=C1CC(C)(C)CC2=O (stereo unspecified),-0.7% (inactive),
O=C(Nc1cccc(C(=O)Nc2ccc(Cl)cn2)c1)c1ccccc1,7.8% (inactive),
COC(=O)c1sc(N2C(=O)C(O)=C(C(=O)c3ccc(C)o3)C2c2ccc(OC)c(OC)c2)nc1C (stereo unspecified),15.3% (inactive),
